Test results published in PubChem BioAssay AID1159580 (chemical genetic matrix, 2015).
Out of some 5,500 compounds screened, about 2,000 (36%) were called active. Not shown: some 18% with an inconclusive outcome. Cut-off read from the data, not from the text of the source: active = normalized growth mostly below about 0.91 (no sharp cut-off); inconclusive = no clear call, values can overlap the other calls; inactive = mostly above about 0.92. The list shows a part of the results.

Assay: chemical genetic growth profiling, strain panel (AID 1159580);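 note: tested at 20 µM; growth read once vehicle control cultures reached saturation at 30 °C; 1 = growth at the plate median or of vehicle wells; lower values mean less growth of the strain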
Conditions: S. cerevisiae deletion strains, growth OD

Measured: normalized growth

O=S(=O)(NCC1CC1)c1ccc(F)c(Cl)c1
inactive: locus YAL013W, strain DEP1, stronger effect = lower value 1 | locus YBR229C, strain ROT2, stronger effect = lower value 1 | locus YCL061C, strain MRC1, stronger effect = lower value 0.999 | locus YDL101C, strain DUN1, stronger effect = lower value 0.994 | locus YDL134C, strain PPH21, stronger effect = lower value 1.01 | locus YDR150W, strain NUM1, stronger effect = lower value 0.945 | locus YEL061C, strain CIN8, stronger effect = lower value 1 | locus YGR078C, strain PAC10, stronger effect = lower value 1 | locus YHR030C, strain SLT2, stronger effect = lower value 0.969 | locus YHR087W, strain rtc3, stronger effect = lower value 1.02 | locus YJR043C, strain POL32, stronger effect = lower value 0.997 | locus YJR075W, strain HOC1, stronger effect = lower value 1.01 | locus YLR039C, strain RIC1, stronger effect = lower value 1.06 | locus YLR058C, strain SHM2 (second series), stronger effect = lower value 1 | locus YLR085C, strain ARP6, stronger effect = lower value 1 | locus YLR262C, strain YPT6, stronger effect = lower value 1 | locus YML094W, strain GIM5, stronger effect = lower value 1.01 | locus YMR219W, strain ESC1, stronger effect = lower value 1 | locus YMR263W, strain SAP30, stronger effect = lower value 1 | locus YNL153C, strain GIM3, stronger effect = lower value 1 | locus YNL298W, strain CLA4 (second series), stronger effect = lower value 1.03 | locus YNL322C, strain KRE1, stronger effect = lower value 0.995 | locus YNR030W, strain Alg12, stronger effect = lower value 0.996 | locus YOL006C, strain TOP1, stronger effect = lower value 1.05 | locus YPL055C, strain LGE1, stronger effect = lower value 1.02 | locus YPL241C, strain CIN2, stronger effect = lower value 0.99 | locus YPR135W, strain CTF4, stronger effect = lower value 1.02
